Bioassay records (PubChem)
An excerpt weighted towards active compounds, which were near 2.4% of everything screened.
WRN helicase inh: WRN helicase (human) inhibition; WRN helicase unwinding, fluorescent forked duplex, kinetic; Potency, µM (highest dose often 114 µM), without a hit: at the highest dose activity change, negative = inhibition, usual class: inhibitors; 0.46% of 360,000 active; further: potency means the concentration at half of the fitted maximal effect; on the % scale 0 is the no-effect control and ±100 the full control effect; nearly all actives have a fitted effect of over 55% in size
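Screening of the MLSMR collection measured strand separation of a quenched forked DNA duplex (100 nM) by 20 nM WRN with 2 mM ATP, all final. Compounds were preincubated with enzyme 15 min at room temperature.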
FEN1 inhibitor: inhibitors of human flap endonuclease 1; Recombinant FEN1 flap cleavage, fluorescence, 15 min; Potency, µM (top dose mostly 114 µM), without a hit: at the top dose activity change, negative = inhibition, most hits filed as inhibitors; 0.35% of 390,000 active; P39748; further: potency means the concentration at half of the fitted maximal effect; on the % scale 0 is the no-effect control and ±100 the full control effect; nearly all actives have a fitted effect of over 65% in size
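FEN1 at 10 nM preincubated with compounds 15 min at room temperature, then flap DNA substrate added at 50 nM final. Signal read at 0 and 15 min; concentration-response fitted with four-parameter Hill equation.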
Pol eta inh-1: DNA polymerase eta (human) inhibition; Q9Y253; recombinant Pol eta, fluorescent DNA replication assay; Potency, µM (series often up to 114 µM), for inactives: at the highest dose activity change, negative = inhibition, actives largely listed as inhibitors; 1.2% of 390,000 active; AID 588591; further: potency means the concentration at half of the fitted maximal effect; on the % scale 0 is the no-effect control and ±100 the full control effect
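Pol eta (10 nM) was preincubated with compounds for 15 min at room temperature, after which fluorescent replication substrate (50 nM final) was added to start the reaction. Fluorescence was read kinetically at 0 and 10 min.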
Pol kappa inh-1: blocks human DNA polymerase kappa activity; Q9UBT6; 0.53% of 400,000 active; Potency, µM (doses to about 107 µM), inactives show top-dose activity, negative = inhibition, usual class: inhibitors; AID 588579; purified Pol kappa, fluorescent DNA synthesis assay, 10 min; further: potency means the concentration at half of the fitted maximal effect; on the % scale 0 is the no-effect control and ±100 the full control effect
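10 nM Pol kappa was preincubated with compounds for 15 min at room temperature. Reaction started with 50 nM (final) substrate. Fluorescence read kinetically at 0 and 10 min.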
POLI inh: DNA polymerase iota (human) inhibition | Q9UNA4 | Pol iota fluorescent replication assay, 10 min | Potency, µM (highest dose often 115 µM), inactives show at the top dose activity, negative = inhibition, hits mostly inhibitors | 1% of 390,000 active; further: potency means the concentration at half of the fitted maximal effect
Target sequence (Q9UNA4 whole entry, looked up): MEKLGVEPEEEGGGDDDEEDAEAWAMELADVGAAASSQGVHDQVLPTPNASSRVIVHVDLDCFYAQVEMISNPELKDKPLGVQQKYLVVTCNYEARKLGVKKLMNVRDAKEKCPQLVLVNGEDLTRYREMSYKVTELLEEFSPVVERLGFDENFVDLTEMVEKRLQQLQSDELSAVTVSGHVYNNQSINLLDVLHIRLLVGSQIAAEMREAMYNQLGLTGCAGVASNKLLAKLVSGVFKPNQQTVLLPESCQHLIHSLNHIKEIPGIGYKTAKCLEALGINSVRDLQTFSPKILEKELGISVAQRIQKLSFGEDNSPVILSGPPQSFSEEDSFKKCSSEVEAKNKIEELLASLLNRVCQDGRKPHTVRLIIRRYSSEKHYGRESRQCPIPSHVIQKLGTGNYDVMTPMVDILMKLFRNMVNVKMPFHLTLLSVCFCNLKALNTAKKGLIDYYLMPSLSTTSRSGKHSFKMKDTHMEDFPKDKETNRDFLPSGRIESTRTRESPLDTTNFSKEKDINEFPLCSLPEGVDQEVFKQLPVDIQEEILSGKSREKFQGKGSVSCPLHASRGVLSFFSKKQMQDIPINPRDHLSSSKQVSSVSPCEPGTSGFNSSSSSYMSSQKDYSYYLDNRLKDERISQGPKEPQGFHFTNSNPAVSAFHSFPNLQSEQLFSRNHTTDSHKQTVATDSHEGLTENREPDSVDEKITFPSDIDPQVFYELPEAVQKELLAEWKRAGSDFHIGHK
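Fluorescent replication assay read twice, at 0 min and 10 min after adding 50 nM (final) substrate. Enzyme (10 nM) and compounds were first incubated 15 min at room temperature; enzyme-free buffer wells were negative controls.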
POLB inh: DNA polymerase beta (human) inhibition; P06746; Pol beta primer extension/strand displacement, fluorescence kinetic; Potency, µM (series often up to 114 µM), inactives show top-dose activity change, negative = inhibition, most hits filed as inhibitors; 1.3% of 340,000 active; further: potency means the concentration at half of the fitted maximal effect; on the % scale 0 is the no-effect control and ±100 the full control effect
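Pol beta (10 nM) and compounds were preincubated 15 min at room temperature, then 50 nM substrate (final) started primer extension/strand displacement. Reads were taken at 0 and 10 min; concentration-response data were fitted to a four-parameter Hill equation.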
GALK inh confirm: galactokinase (human) inhibition, confirmation | shares compounds with Pol eta inh-1 | purified GALK, Kinase-Glo ATP depletion luminescence | Potency, µM (doses to about 115 µM), inactives show at the highest dose activity, negative = inhibition, most hits filed as inhibitors | 70% of 150 active | AID 2015
GALK redox cs: counter-screen for GALK inhibitors: redox cycling H2O2 generation; Phenol red-HRP H2O2 redox cycling, absorbance 600 nm; Potency, µM (titrated, usually from 115 µM), without a hit: at the highest dose activity change, negative = H2O2 signal, usual class: inhibitors; shares compounds with Pol eta inh-1; 40% of 150 active
HEK293 viability: counter-screen for GALK inhibitors: HEK293 cell cytotoxicity. HEK-293 viability, ATP luminescence (CellTiter-Glo), 24/48 h. Potency, µM (doses to about 46.1 µM), inactives show top-dose activity change, negative = cytotoxicity, hits mostly inhibitors. AID 2547. 10% of 170 active. shares compounds with Pol eta inh-1; further: potency means the concentration at half of the fitted maximal effect; on the % scale 0 is the no-effect control and ±100 the full control effect
Pol kappa inh-2: Pol kappa (human) inhibition, cherry-pick confirmation; shares compounds with Pol eta inh-1; purified Pol-kappa, fluorescent strand-displacement substrate; Potency, µM, usual class: inhibitors; 76% of 920 active; further: potency means the concentration at half of the fitted maximal effect
Pol eta inh-2: Pol eta (human) inhibition, cherry-pick confirmation; shares compounds with Pol eta inh-1; Potency, µM, actives largely listed as inhibitors; Pol eta primer extension, TAMRA/BHQ fluorescence, 10 min; 64% of 2,600 active; AID 720502; further: potency means the concentration at half of the fitted maximal effect
Active calls of the source: *; u = inconclusive; x = no result shown; [ ] = another dose, or the depositor's remark. The call rests on the fitted dose curve; in most records, active means well fitted curve in the direction sought with a large enough effect; inconclusive means small, poorly fitted or top-dose-only effect, or another doubt; inactive means no such curve, though single readings can be large; an effect the other way counts as inactive or inconclusive.

SMILES | WRN helicase inh | FEN1 inhibitor | Pol eta inh-1 | Pol kappa inh-1 | POLI inh | POLB inh | Pol eta inh-2 | others
CS(=O)(=O)C1=NSC2=NC(=O)/C(=C\c3cccn3-c3ccc(Cl)cc3)C(=N)N21 | -27%[57.1 µM] | -18% | 22µM* | -40% | u | 22µM* | u
Nc1ccccc1Sc1ccc(C(=O)c2ccccc2C(=O)O)cc1[N+](=O)[O-] | -33% | -11% | u | -5% | -14% | -7% | x
NC(=O)c1ccccc1NC(=O)CC12CC3CC(CC(C3)C1)C2 | -7% | -2% | -11% | 1% | 14% | 2% | x
COc1ccc(-c2nc(-n3c(C)c(C(C)=O)c(C(C)=O)c3C)sc2C)cc1 | -14% | 7% | u | -4% | 4% | 0% | x
Cc1cc(/C=C\c2nc(O)c([N+](=O)[O-])c(=O)[nH]2)c(C)n1-c1ccccc1 | u | u | 22µM* | 89µM* | 28µM* | 25µM* | u
CCCCC1=CC2=CC(=O)C(C)(OC(=O)C3CCCC3)C(=O)C2=CO1 (centres undefined) | u | u | 40µM* | 79µM* | 50µM* | -29% | u
O=C(O)C1CCN(S(=O)(=O)c2cccnc2)CC1 | -29%[57.1 µM] | -6% | -8% | -1% | 12% | 1% | x
O=C(O)c1ccc(COCC(F)(F)C(F)F)o1 | -13%[57.1 µM] | -1% | 18µM* | -24% | -16% | 28µM* | u
COCCCNC(=O)Cn1nnc(-c2ccc(NC(=O)c3cccnc3)cc2)n1 | x | x | x | x | x | 2% | x
CCOc1ccc2[nH]c3c(=O)n(CCC4=CCCCC4)cnc3c2c1 | -4% | 10% | -7% | -6% | 42% | u | x
CCCCC1=CC2=CC(=O)C(C)(OC(=O)CC)C(=O)C2=CN1C(CO)CO (centres undefined) | -1% | 11% | -14% | -7% | u | 13% | x
Cc1nnc(SCC2=C(C(=O)O)N3C(=O)C(NC(=O)Cn4ncc(Cl)c4C)C3SC2)s1 (centres undefined) | -12%[11.6 µM] | -16% | 18µM* | u | u | 32µM* | 27*
CC1(OC(=O)C2CCCC2)C(=O)C=C2C=C(c3ccsc3)N(Cc3ccco3)C=C2C1=O (centres undefined) | -14% | u | -14% | 25µM* | u | u | 2.4*
COc1ccc(-c2nn(CCC(=O)O)cc2/C=C2\SC(N)=NC2=O)cc1 | u | -17% | 5.6µM* | 79µM* | -18% | 9% | 27* | Pol kappa inh-2=21*
O=C(/C=C/c1ccccc1)NCc1ccc2c(c1)OCO2 | 2% | 3% | -19% | -10% | 9% | 11% | x
CN1C(=O)c2ccccc2NC(=O)[C@]12O[C@@H]2c1cccc(O)c1 | -25% | 2% | 11µM* | 40µM* | u | 45µM* | 38*
CC1CCC2(C1)N=C(Nc1nc3ccccc3o1)NC1=C2C(=O)CCC1 (centres undefined) | x | x | x | x | x | x | x | HEK293 viability=u
O=c1cc(-c2cc(O)c(O)c(O)c2)oc2cc(O)cc(O)c12 | x | x | x | 0.4µM* | x | x | x | GALK inh confirm=42µM*;GALK redox cs=-1%;HEK293 viability=-2%
CC(=O)N=c1c(C#N)cc2c(=O)n3cccc(C)c3nc2n1Cc1ccco1 | -28%[57.1 µM] | -21% | 32µM* | -22% | 40µM* | u | u
COc1cccc(N2CC(O)=C(c3nc4ccccc4c(=O)[nH]3)C2=N)c1 | -7% | -20% | 2% | -13% | -9% | 23% | x
CC1CN(S(=O)(=O)c2cccc(C(=O)OCC(=O)c3cccs3)c2)CC(C)O1 (centres undefined) | -6% | 0% | u | -11% | -13% | -2% | x
Cc1sc2nc(SCC(=O)N3CC(C)OC(C)C3)n(C)c(=O)c2c1C (centres undefined) | -10%[11.6 µM] | 5% | 16µM* | -9% | u | u | u
CCC(C)(C)NC(=O)c1cc(S(=O)(=O)N2CCc3ccccc32)cn1C | -11% | 14% | -13% | -36% | 6% | 6% | x
COC(=O)c1cc(OC)c(OC)cc1NC(=S)N1CCN(C)CC1 | -7% | -10% | 11% | -12% | -21% | -11% | x
Cc1ccc(S(=O)(=O)N2CCCCC2)cc1C(=O)Nc1cccnc1 | -3%[11.6 µM] | -2% | 18µM* | -42% | 50µM* | 32µM* | 76*
SMILES | WRN helicase inh | FEN1 inhibitor | Pol eta inh-1 | Pol kappa inh-1 | POLI inh | POLB inh | Pol eta inh-2 | others
CCN(CC)CCCN=Cc1c(O)n(-c2cccc(C)c2)c(=O)c2ccccc12 | -2% | 13% | -3% | -10% | 14% | 6% | x
Cc1ccc(Nc2nnc(SCC(=O)Nc3cccc(S(=O)(=O)N4CCCCC4)c3)s2)cc1 | -21% | -5% | -19% | -17% | -7% | -13% | x
CSc1ccc(/C=C2\C(=N)N3N=C(CC(=O)N4CCCCC4)SC3=NC2=O)cc1 | -6%[11.6 µM] | -19% | 45µM* | 89µM* | u | u | x | Pol kappa inh-2=67*
N=C(N)SCc1ncccc1O | -14% | -12% | -3% | -46% | 50µM* | -3% | u
O=C(/C=C/c1ccco1)NC(=S)NNC(=O)c1ccco1 | -6%[11.6 µM] | 2% | 50µM* | -32% | u | u | x | Pol kappa inh-2=u
COc1cc(O)c(CC=C(C)C)c(O)c1C(=O)CCc1ccc(O)cc1 | -16% | -24% | -12% | -4% | -6% | 10% | x
O=C(CCCN1C(=O)/C(=C/c2ccccc2)SC1=S)Nc1ccc(C(=O)O)c(O)c1 | -1% | -6% | -5% | -1% | 4% | -18% | x
Nn1c(SCC(=O)Nc2cccc(C(F)(F)F)c2)nncc1=O | -3% | -16% | -12% | -8% | -22% | -12% | x
O=C(/C=C/c1ccc(-c2ccccc2[N+](=O)[O-])o1)c1ccco1 | u | -14% | 40µM* | u | u | u | 76*
